Source: PubChem BioAssay (Broad Institute)
EZH2 inh: inhibitors of human EZH2/PRC2 methyltransferase. hit rate 0.35% among 57,000. AID 651548. PRC2 H3K27 methylation, DELFIA TRF, 1 h. inhibition, % at 12.5 µM;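 active = mean inhibition of replicates at least 50% and every single replicate also reaching 50%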;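 also: dimethyl H3K27 on biotinylated H3 21-44 peptide detected by antibody; plate controls were median neutral control wells for no effect and median positive control wells for full effect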
Target sequence (Q15910 whole entry, looked up): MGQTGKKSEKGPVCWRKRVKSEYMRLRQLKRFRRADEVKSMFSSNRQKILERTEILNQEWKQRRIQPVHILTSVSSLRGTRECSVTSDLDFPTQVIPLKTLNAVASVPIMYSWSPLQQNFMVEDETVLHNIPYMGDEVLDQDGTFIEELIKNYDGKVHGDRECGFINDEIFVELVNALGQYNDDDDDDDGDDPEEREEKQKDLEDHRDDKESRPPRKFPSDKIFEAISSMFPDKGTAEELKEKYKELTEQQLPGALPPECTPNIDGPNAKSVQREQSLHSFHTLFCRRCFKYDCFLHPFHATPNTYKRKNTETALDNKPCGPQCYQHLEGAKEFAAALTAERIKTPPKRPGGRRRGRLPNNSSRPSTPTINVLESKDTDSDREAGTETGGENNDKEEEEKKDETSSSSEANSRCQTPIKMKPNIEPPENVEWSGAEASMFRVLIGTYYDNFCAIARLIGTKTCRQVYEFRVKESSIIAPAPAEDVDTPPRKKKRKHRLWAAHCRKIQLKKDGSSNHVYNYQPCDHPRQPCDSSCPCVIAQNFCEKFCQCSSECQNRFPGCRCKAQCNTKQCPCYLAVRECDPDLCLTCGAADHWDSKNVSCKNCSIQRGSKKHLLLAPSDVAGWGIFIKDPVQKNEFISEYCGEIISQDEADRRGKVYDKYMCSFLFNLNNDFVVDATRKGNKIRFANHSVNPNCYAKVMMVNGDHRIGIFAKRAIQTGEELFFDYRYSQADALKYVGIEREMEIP
An asterisk follows results filed as active. The sample as a whole holds a higher share of hits than the screen did.

How did CCCCC/C=C\C/C=C\C/C=C\C/C=C\CCCCCC(=O)O do in these assays?
EZH2 inh: 12.3

How did COC(=O)COc1cccc(NC(=O)c2ccc(Br)cc2)c1 do in these assays?
EZH2 inh: 1.4

Results for O=C(CCCCCC(=O)N/N=C/c1cc(O)ccc1O)NO ?
EZH2 inh: 0.1

Results for CN(C(=S)SCc1ccccc1)c1ccccc1 ?
EZH2 inh: 66.5*

What do the screens show for `C[C@H]1CN([C@@H](C)CO)S(=O)(=O)c2ccc(-c3ccccc3)cc2O[C@H]1CN(C)Cc1cccc(F)c1`?
EZH2 inh: 34.6

Results for CS(=O)(=O)N(CC(=O)Nc1cccc(Cl)c1)c1ccc(Br)cc1 ?
EZH2 inh: 3.1

How did O=C(C[C@@H]1C[C@H]2c3cc(NC(=O)Nc4ccc(C(F)(F)F)cc4)ccc3O[C@H]2[C@H](CO)O1)NCc1ccccn1 do in these assays?
EZH2 inh: 15.2

How did CS(=O)(=O)N(CC(=O)Nc1ccc(Cl)c(Cl)c1)c1ccc(Br)cc1 do in these assays?
EZH2 inh: 54.6*

Results for C=CCNC(=O)[C@H]1[C@@H]2C(=O)O[C@@H](c3ccccc3)[C@@H](c3ccccc3)N2[C@@H](c2ccccc2OCCO)[C@]12C(=O)Nc1ccc(C#CC3(O)CCCCCC3)cc12 ?
EZH2 inh: -26.8

How did C[C@@H]1CN([C@@H](C)CO)C(=O)Cc2cc(NS(C)(=O)=O)ccc2O[C@@H]1CN(C)CC1CC1 do in these assays?
EZH2 inh: 7.1

What do the screens show for `O=C(CN1CCOCC1)N[C@@H]1CC[C@@H](CCNS(=O)(=O)c2ccccc2F)O[C@@H]1CO`?
EZH2 inh: 0.5

How did CCOC(=O)c1c(NC(=O)CSc2ncn[nH]2)sc(C)c1C do in these assays?
EZH2 inh: 3.2

How did O=C(CCCCC(=O)N/N=C/CCC1CCCCC1)NO do in these assays?
EZH2 inh: -3.5

What do the screens show for `O=C(NCc1ccco1)C1c2ccccc2Oc2ccccc21`?
EZH2 inh: 9.0

What do the screens show for `O=C(Nc1ccc(OCc2nc3ccccc3s2)cc1)c1cccc(I)c1`?
EZH2 inh: 20.3

How did Cc1cc(-c2ccc(N=Nc3cc(S(=O)(=O)O)c4ccccc4c3N)c(C)c2)ccc1N=Nc1cc(S(=O)(=O)O)c2ccccc2c1N do in these assays?
EZH2 inh: 99.3*

Results for C[C@@H]1CC[C@@]23CCC4(C)[C@@](C=CC5[C@@]6(C)CC[C@H](O)C(C)(C)C6CC[C@]54C)(OC2=O)C3[C@H]1C (some centres not stated) ?
EZH2 inh: 3.4

How did N#Cc1ccc(/C=N/NC(=O)CCCCCC(=O)O)cc1 do in these assays?
EZH2 inh: -10.3

How did O=C(CSc1nnc2ccccn12)Nc1c(Cl)cc(Cl)cc1Cl do in these assays?
EZH2 inh: -9.0

How did Oc1ccc([C@H]2Oc3cc(O)cc(O)c3C[C@H]2O)cc1 do in these assays?
EZH2 inh: 15.6

What do the screens show for `O=C1O[C@H](c2ccccc2)[C@H](c2ccccc2)N2[C@H]1[C@@H](C(=O)O)[C@]1(C(=O)Nc3ccc(C#CC4(O)CCCCCC4)cc31)[C@H]2c1ccccc1OCCO`?
EZH2 inh: 60.3*

How did COC(=O)Cc1c(C)nc2nc(NCc3ccccc3)[nH]n2c1=O do in these assays?
EZH2 inh: 0.4

How did CC(C)C1CCC2(C)CCC(O)C(C)(O)C2C1OC(=O)/C=C/c1ccccc1 (configuration not stated) do in these assays?
EZH2 inh: 4.7

What do the screens show for `C[C@@H]1O[C@@H](O[C@H]2[C@H](O[C@H]3CC[C@@]4(C)C(CC[C@]5(C)C4CC=C4C6CC(C)(C)CC[C@]6(C(=O)O[C@@H]6O[C@H](CO[C@@H]7O[C@H](CO)[C@@H](O[C@@H]8O[C@@H](C)[C@H](O)[C@@H](O)[C@H]8O)[C@H](O)[C@H]7O)[C@@H](O)[C@H](O)[C@H]6O)CC[C@]45C)[C@]3(C)CO)OC[C@H](O)[C@@H]2O)[C@H](O)[C@H](O)[C@H]1O` (some centres not stated)?
EZH2 inh: 20.1

How did C[C@H]1CN([C@@H](C)CO)C(=O)c2cc(NC(=O)Cc3ccccc3)ccc2O[C@H]1CN(C)Cc1ccncc1 do in these assays?
EZH2 inh: -4.4

Results for CO[C@@H]1CN(C)C(=O)c2ccc(NC(=O)C3CC3)cc2OC[C@H](C)N(CC2CCCC2)C[C@@H]1C ?
EZH2 inh: -7.9

Results for COC(=O)C1=CO[C@@H](O[C@@H]2O[C@H](CO)[C@@H](O)[C@H](O)[C@H]2O)C2C1CCC2(C)O (some centres not stated) ?
EZH2 inh: 17.7

What do the screens show for `C[C@@H]1CN([C@@H](C)CO)C(=O)c2cc(NC(=O)Cc3cn(C)c4ccccc34)ccc2O[C@@H]1CN(C)Cc1ccc(C(=O)Nc2ccccc2N)cc1`?
EZH2 inh: -7.8

How did COc1ccc(-c2nc(SCC(=O)Nc3cccc(C(F)(F)F)c3)n[nH]2)cc1 do in these assays?
EZH2 inh: 19.1

What do the screens show for `C[C@@H]1CN([C@H](C)CO)C(=O)c2cc(C#Cc3ccccc3F)cnc2O[C@H]1CN(C)S(=O)(=O)c1ccccc1`?
EZH2 inh: 9.9

How did CCn1c(SCC(=O)Nc2ccc(F)c(Cl)c2)nnc1-c1cccc(C)c1 do in these assays?
EZH2 inh: 1.3

How did Cc1cccc(NC(=O)CSc2nnc(-c3ccco3)n2C)c1C do in these assays?
EZH2 inh: -4.0

What do the screens show for `O=C(/C=C/c1ccc(O)cc1)O[C@@H]1CC(O)(C(=O)O)C[C@@H](OC(=O)/C=C/c2ccc(O)cc2)C1O` (some centres not stated)?
EZH2 inh: 76.3*

Results for N#Cc1c(-c2ccccc2)nc(SCC(=O)Nc2cccc(C(F)(F)F)c2)[nH]c1=O ?
EZH2 inh: 38.9

Results for COC(=O)C1=CO[C@@H](O[C@@H]2O[C@H](CO)[C@@H](O)[C@H](O)[C@H]2O)[C@@H]2[C@@](C)(O)[C@@H](OC(=O)/C=C/c3ccc(OC)c(O)c3)C[C@]12O ?
EZH2 inh: 52.5*

How did Cc1nnc(SCC(=O)c2c(C)[nH]c3ccccc23)s1 do in these assays?
EZH2 inh: -21.8

Results for COc1cc(OC)cc(-c2nnc(SCC(=O)Nc3sc4c(c3C#N)CCCC4)o2)c1 ?
EZH2 inh: 67.7*

Results for CS(=O)(=O)N(CC(=O)Nc1ccc(Cl)c(Cl)c1)c1cc(Cl)cc(Cl)c1 ?
EZH2 inh: 5.4

What do the screens show for `CCCCCCCC/C=C/CCCCCCCC(=O)NCCc1ccc(O)c(O)c1`?
EZH2 inh: 68.3*

Results for COC(=O)c1cc(S(=O)(=O)Nc2nn(C)c3ccccc23)oc1C ?
EZH2 inh: -3.5

How did CCCNC(=O)N(C)C[C@H]1Oc2cc(C3=CCCC3)ccc2S(=O)(=O)N([C@H](C)CO)C[C@H]1C do in these assays?
EZH2 inh: 0.6

Results for O=C1c2c(O)cc(O)cc2O[C@H](c2ccccc2)[C@H]1O ?
EZH2 inh: 8.0

How did CO[C@@H]1CN(C)C(=O)c2cc(NS(=O)(=O)CC(F)(F)F)ccc2OC[C@@H](C)N(C)C[C@H]1C do in these assays?
EZH2 inh: -4.7

Results for C=C1C(O)CC2C(C(=O)OC)=CO[C@@H](O[C@@H]3O[C@H](CO)[C@@H](O)[C@H](O)[C@H]3O)C12 (some centres not stated) ?
EZH2 inh: 24.7

How did C[C@H]1CN([C@@H](C)CO)C(=O)c2c(c3ccccc3n2C)-c2ccccc2CO[C@H]1CN(C)C do in these assays?
EZH2 inh: 1.7

Results for C[C@@H]1CN([C@H](C)CO)C(=O)c2cc(NS(=O)(=O)c3ccc(F)cc3)ccc2O[C@@H](C)CCCCO[C@@H]1CN(C)C ?
EZH2 inh: -0.3

What do the screens show for `O=C(NO)c1cccc(C(=O)N/N=C/c2cc(Br)cc(Br)c2O)c1`?
EZH2 inh: -26.7

What do the screens show for `COc1cccc(C(=O)OCc2nc3ccccc3s2)c1`?
EZH2 inh: 52.8*

How did C[C@H](CO)N1C[C@H](C)[C@H](CN(C)Cc2ccc3c(c2)OCO3)Oc2ccc(NS(=O)(=O)c3ccc(Cl)cc3)cc2C1=O do in these assays?
EZH2 inh: 4.5
